# Laboratory results: PubChem BioAssay (NCATS)
# Inconclusive results are not listed. Where a call stands in place of a potency, no number is given. A number with no mark means an inactive call. Activity calls are given as the source filed them. Unless noted, calls come from the whole dose curve; as a rule, active = well fitted inhibition curve with a large enough effect; inconclusive = small, poorly fitted or top-dose-only effect; inactive = no such curve, though single readings can be large or run the other way.
# Test system: not listed separately
# Assay: NS1 protein of Zika virus - qHTS assay to identify small molecule inhibitors in human HEK 293 cells (AID 1347053); note: nearly all actives have a fitted effect of over 55% in size; note: potency is the fitted concentration of half-maximal effect
# Conditions: HEK293 ZIKV MR766 infection, NS1 TR-FRET, 24 h; series mostly up to 46.1 µM; activity change, negative = inhibition: at the top concentration
# How it was run: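 Inhibition of NS1 expression was scored in HEK 293 cells given compound 1 h ahead of MR766 virus (MOI = 0.5). Following 24 h at 37 C, two anti-NS1 antibodies generated a TR-FRET signal, scaled between uninfected and infected controls.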
Compound,Potency,"activity change, negative = inhibition [%]"
C[C@@H]1CN(c2c(F)c(N)c3c(=O)c(C(=O)O)cn(C4CC4)c3c2F)C[C@H](C)N1,inactive,–
CC(=O)[C@H]1CC[C@H]2[C@@H]3CCC4=CC(=O)CC[C@]4(C)[C@H]3CC[C@]12C,–,27.4
CC1=C(C(=O)O)N2C(=O)[C@@H](NC(=O)C(N)c3ccccc3)[C@H]2SC1 (some centres not stated),inactive,–
CC1CC2C3CCC4=CC(=O)C=C[C@]4(C)[C@@]3(F)[C@@H](O)C[C@]2(C)[C@@]1(O)C(=O)CO (some centres not stated),inactive,–
C[C@@H]1C[C@H]2[C@@H]3CCC4=CC(=O)C=C[C@]4(C)[C@@]3(Cl)[C@@H](O)C[C@]2(C)[C@@]1(OC(=O)c1ccco1)C(=O)CCl,–,19.8
Nc1nc(N)c2nc(CNc3ccc(C(=O)NC(CCC(=O)O)C(=O)O)cc3)cnc2n1 (configuration not stated),inactive,–
NC(=O)c1ccc2[nH]ccc2c1,inactive,–
CN1CCN(c2c(F)cc3c(=O)c(C(=O)O)cn4c3c2OCN4C)CC1,inactive,–
N[C@@H](Cc1ccc(O)c(O)c1)C(=O)O,inactive,–
CCc1c2c(nc3ccc(OC(=O)N4CCC(N5CCCCC5)CC4)cc13)-c1cc3c(c(=O)n1C2)COC(=O)[C@]3(O)CC,332 nM (active),–
NCCCC(O)(P(=O)(O)O)P(=O)(O)O,inactive,–
NC(=O)c1cccc(N)c1,inactive,–
Cc1oc(=O)oc1CN1CCN(c2cc3c(cc2F)c(=O)c(C(=O)O)c2n3C(C)S2)CC1 (configuration not stated),inactive,–
Nc1nc(=S)c2[nH]cnc2[nH]1,inactive,–
CCOC(=O)c1ccc(C#Cc2ccc3c(c2)C(C)(C)CCS3)nc1,inactive,–
COc1nc(N)nc2c1ncn2[C@@H]1O[C@H](CO)[C@@H](O)[C@@H]1O,inactive,–
O=C(O)C1CCCN(CCC=C(c2ccccc2)c2ccccc2)C1 (configuration not stated),inactive,–
OC(Cn1cncn1)(Cn1cncn1)c1ccc(F)cc1F,inactive,–

Compound,Potency,"activity change, negative = inhibition [%]"
CCN1CCCC1CNC(=O)c1cc(S(N)(=O)=O)ccc1OC (configuration not stated),inactive,–
CNS(=O)(=O)CCc1ccc2[nH]cc(C3CCN(C)CC3)c2c1,inactive,–
CCN(CC)CCn1c(=O)c(Cc2ccc(OC)cc2)nc2ccccc21,inactive,–
O=S(=O)(c1cccc2cnccc12)N1CCCNCC1,inactive,–
CCCCS(=N)(=O)CCC(N)C(=O)O (configuration not stated),inactive,–
CCN(CC)CC#CCOC(=O)C(O)(c1ccccc1)C1CCCCC1 (configuration not stated),–,10.7
CCOC(=O)[C@H](CCc1ccccc1)N[C@H]1CS[C@H](c2cccs2)CN(CC(=O)O)C1=O,inactive,–
O=P(O)(O)C(O)(Cc1cccnc1)P(=O)(O)O,inactive,–
COc1ccccc1OCC(O)COC(N)=O (configuration not stated),inactive,–
CCN(C)C(=O)Oc1cccc([C@H](C)N(C)C)c1,inactive,–
CC(=O)[C@H]1CC[C@H]2[C@@H]3CC=C4C[C@@H](O)CC[C@]4(C)[C@H]3CC[C@]12C,inactive,–
CC(C)C[C@H](NC(=O)[C@H](CCc1ccccc1)NC(=O)CN1CCOCC1)C(=O)N[C@@H](Cc1ccccc1)C(=O)N[C@@H](CC(C)C)C(=O)[C@@]1(C)CO1,118 nM (active),–
COc1cc2ncnc(Nc3cccc(Cl)c3)c2cc1OC,inactive,–
O=C(O)c1cn(C2CC2)c2cc(N3CCNCC3)c(F)cc2c1=O,inactive,–
COc1ccc(C(=O)CC(=O)c2ccc(C(C)(C)C)cc2)cc1,inactive,–
CNS(=O)(=O)Cc1ccc2[nH]cc(CCN(C)C)c2c1,inactive,–
Cn1c(=O)c2c(ncn2CC(O)CO)n(C)c1=O (configuration not stated),inactive,–
CC(C)NCC(O)c1ccc(NS(C)(=O)=O)cc1 (configuration not stated),inactive,–

# Molecular target: T1, Tyrosine-protein phosphatase non-receptor type substrate 1 (Homo sapiens) + Leukocyte surface antigen CD47 (Homo sapiens) (UniProt P78324+Q08722)
# T1 sequence (P78324 whole entry, looked up): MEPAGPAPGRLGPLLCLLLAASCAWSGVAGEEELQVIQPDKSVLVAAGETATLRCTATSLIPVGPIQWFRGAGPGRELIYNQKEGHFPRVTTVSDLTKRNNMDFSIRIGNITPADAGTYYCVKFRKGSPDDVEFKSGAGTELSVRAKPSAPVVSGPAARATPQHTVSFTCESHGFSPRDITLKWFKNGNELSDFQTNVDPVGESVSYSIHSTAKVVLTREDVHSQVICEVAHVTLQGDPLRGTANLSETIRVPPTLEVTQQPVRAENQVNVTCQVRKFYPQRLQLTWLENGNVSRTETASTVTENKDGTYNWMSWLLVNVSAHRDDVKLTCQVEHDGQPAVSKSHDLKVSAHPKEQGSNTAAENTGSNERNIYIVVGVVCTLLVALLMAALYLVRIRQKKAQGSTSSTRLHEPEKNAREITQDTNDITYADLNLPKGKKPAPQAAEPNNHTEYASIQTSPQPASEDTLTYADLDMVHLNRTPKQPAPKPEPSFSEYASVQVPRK
# T1 sequence (Q08722 whole entry, looked up): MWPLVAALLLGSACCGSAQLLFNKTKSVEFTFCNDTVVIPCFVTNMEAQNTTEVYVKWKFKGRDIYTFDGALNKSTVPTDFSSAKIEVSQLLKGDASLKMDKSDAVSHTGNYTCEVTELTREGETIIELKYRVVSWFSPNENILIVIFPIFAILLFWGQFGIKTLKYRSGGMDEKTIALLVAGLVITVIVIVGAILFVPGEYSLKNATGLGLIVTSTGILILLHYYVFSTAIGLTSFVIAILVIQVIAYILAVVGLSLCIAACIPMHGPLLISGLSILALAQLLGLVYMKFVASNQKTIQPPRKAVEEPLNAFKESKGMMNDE
# Assay: CD47-SIRPalpha protein protein interaction - LANCE assay qHTS validation (AID 1347057; active = well fitted curve in the direction sought with a large enough effect in the signal ratio, with a control signal flat, not every such curve was filed as active; the % refers to the signal ratio)
# Conditions: Recombinant CD47-His / biotin-SIRPalpha, TR-FRET ratio; series mostly up to 38.3 µM; activity change, negative = inhibition: at the top concentration
# How it was run: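 First, His-tagged CD47 and Eu-labelled anti-His antibody met the compound for 30 min; next, site-specifically biotinylated SIRPalpha was added for 30 min; finally streptavidin-APC was added before reading the TR-FRET ratio.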
row,Compound,"activity change, negative = inhibition [%]"
1,CC(=O)[C@H]1CC[C@H]2[C@@H]3CCC4=CC(=O)CC[C@]4(C)[C@H]3CC[C@]12C,0.791
2,CC1=C(C(=O)O)N2C(=O)[C@@H](NC(=O)C(N)c3ccccc3)[C@H]2SC1 (some centres not stated),4.03
3,CC1CC2C3CCC4=CC(=O)C=C[C@]4(C)[C@@]3(F)[C@@H](O)C[C@]2(C)[C@@]1(O)C(=O)CO (some centres not stated),1.58
4,Nc1nc(N)c2nc(CNc3ccc(C(=O)NC(CCC(=O)O)C(=O)O)cc3)cnc2n1 (configuration not stated),1.85
5,NC(=O)c1ccc2[nH]ccc2c1,-0.044
6,N[C@@H](Cc1ccc(O)c(O)c1)C(=O)O,-0.22
7,NC(=O)c1cccc(N)c1,2.35
8,O=C(O)C1CCCN(CCC=C(c2ccccc2)c2ccccc2)C1 (configuration not stated),0.613
9,CCN1CCCC1CNC(=O)c1cc(S(N)(=O)=O)ccc1OC (configuration not stated),0.396
10,CNS(=O)(=O)CCc1ccc2[nH]cc(C3CCN(C)CC3)c2c1,1.14
11,CCN(CC)CCn1c(=O)c(Cc2ccc(OC)cc2)nc2ccccc21,-0.0669
12,CCCCS(=N)(=O)CCC(N)C(=O)O (configuration not stated),3.21
13,COc1cc2nc(N3CCCN(C)CC3)nc(NC3CCN(Cc4ccccc4)CC3)c2cc1OC,-5.15
14,COc1cc2ncnc(Nc3cccc(Cl)c3)c2cc1OC,-0.977
15,CC(C)NCC(O)c1ccc(NS(C)(=O)=O)cc1 (configuration not stated),1.69

# Molecular target: T1, Tyrosine-protein phosphatase non-receptor type substrate 1 (Homo sapiens) + Leukocyte surface antigen CD47 (Homo sapiens)
# Assay: CD47-SIRPalpha protein protein interaction - HTRF assay qHTS validation (AID 1347058; active = well fitted curve in the direction sought with a large enough effect in the signal ratio, not every such curve was filed as active; the % refers to the signal ratio;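 note: recombinant soluble extracellular CD47 with His tag and biotinylated SIRPalpha domains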)
# Conditions: TR-FRET HTRF CD47-His / biotin-SIRPalpha binding, ratio 665/615; series mostly up to 38.3 µM; activity change, negative = inhibition: at the top concentration
# How it was run: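 TR-FRET read (Ch1/Ch2 ratio) of soluble extracellular CD47 and Avi-biotinylated SIRPalpha domains in PBS pH 7.4 with 0.05% IGEPAL; 7-point compound titration. Sequential 30 min room-temperature steps; non-biotinylated SIRPalpha as control inhibitor.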
row,Compound,"activity change, negative = inhibition [%]"
1,CC(=O)[C@H]1CC[C@H]2[C@@H]3CCC4=CC(=O)CC[C@]4(C)[C@H]3CC[C@]12C,8.33
2,CC1CC2C3CCC4=CC(=O)C=C[C@]4(C)[C@@]3(F)[C@@H](O)C[C@]2(C)[C@@]1(O)C(=O)CO (some centres not stated),0.0621
3,NC(=O)c1ccc2[nH]ccc2c1,0.408
4,N[C@@H](Cc1ccc(O)c(O)c1)C(=O)O,-7.88
5,NC(=O)c1cccc(N)c1,1.5
6,O=C(O)C1CCCN(CCC=C(c2ccccc2)c2ccccc2)C1 (configuration not stated),-11.8
7,CCN1CCCC1CNC(=O)c1cc(S(N)(=O)=O)ccc1OC (configuration not stated),3.49
8,CNS(=O)(=O)CCc1ccc2[nH]cc(C3CCN(C)CC3)c2c1,-0.355
9,CCCCS(=N)(=O)CCC(N)C(=O)O (configuration not stated),0.156
10,COc1cc2nc(N3CCCN(C)CC3)nc(NC3CCN(Cc4ccccc4)CC3)c2cc1OC,-11.3
11,CC(C)NCC(O)c1ccc(NS(C)(=O)=O)cc1 (configuration not stated),0.729
